This note sets out measurements from PubChem BioAssay AID1532 (PCMD, 2009).

Out of some 110,000 compounds screened, about 420 (0.38%) were called active. Rule as the data show it: active = inhibition above about 30% (passing the limit was not always enough); inconclusive = no clear call, values can overlap the other calls. The entries come from a sample that favours actives as a whole.

The test system of the assay is RmlC (dTDP-4-dehydrorhamnose 3,5-epimerase) and RmlD (dTDP-4-dehydrorhamnose reductase), coupled enzyme assay. The experiment in a line: RmlC and RmlD coupled enzyme inhibitors, primary screen, biochemical, 384-well, compound mixtures, retest (AID 1532). As to conditions: 384-well mixture HTS, at 5.5 µM, stronger effect = higher value.
[1] abbreviates: measured here: mean retest inhibition.

With `CCO[C@@H]1OC(C(=O)NC2CC2)=C[C@H](C)[C@H]1CCCO`, the inhibition (commonly the change of the read-out against control, counted positive when it falls) is -10.3% (inactive).
Take `C#CCOCCOCCOCCNc1nc(N2CCN(C(=O)[C@H](C(C)C)n3cc(CCO)nn3)CC2)nc(N2CCN(C(=O)[C@H](C(C)C)n3cc(CCO)nn3)CC2)n1`: the inhibition is -12.1% (inactive).
Still for that read-out and setting: the result for `C=CC1C(OC2OC(CO)C(O)C(O)C2O)OC=C(C(=O)OC)C1CC1CC(=O)CC(CC(=O)CCc2ccc(O)cc2)O1` (stereo not given) reads 3.85% (inactive); that for `CCCC[C@@H]1CN=C(N)N1CCCC`, -28.4% (inactive); that for `C#CCOCCOCCOCCNc1nc(N2CCN(C(=O)[C@H](Cc3ccc(O)cc3)n3cc(C(N)CC(C)C)nn3)CC2)nc(N2CCN(C(=O)[C@H](CCC(=O)O)n3cc(C(N)[C@H](C)CC)nn3)CC2)n1` (stereo not given in full), 7.73% (inactive).
Still for that read-out and setting: then `CCO[C@@H]1OC(C(N)=O)=C[C@H](c2ccc(Br)cc2)[C@H]1CCCO`, with 3.81% (inactive); and `Cc1nc(-c2ccccc2)sc1C1(C)CC(c2cccnc2)=NO1` (stereo not given), with 1.85% (inactive).
`CCOC(=O)C[C@H]1c2ccc(C(F)(F)F)cc2S(=O)(=O)N1c1ccccc1`: the inhibition is -16.1% (inactive).
Same read-out and setting: the result for `C/C=C\C=C\C(=O)N1CC2(CC(c3cccc(NC(=O)/C(C)=C\C)c3)=NO2)C[C@H]1C(N)=O` (stereo not given in full) reads -0.91% (inactive); that for `NC(=O)CC[C@@H]1NC(=O)[C@H](CO)NC(=O)c2cc([N+](=O)[O-])cc(I)c2NCC[C@@H](C(N)=O)NC1=O`, -1.33% (inactive).
On the same count and under the same terms, the result for `CCOC(=O)c1cccc(NC(=O)c2ccc(F)cc2F)c1` reads -9.66% (inactive); that for `COC(=O)COc1cccc2c(=O)n(CC(=O)NCCc3ccc(OC)c(OC)c3)ccc12`, 9.94% (inactive).
Turning to `Cc1cc(C(=O)Nc2c(C)n(C)n(-c3ccccc3)c2=O)cs1`, the inhibition was -9.2% (inactive).
On the same count and under the same terms, then `NC(=O)c1sc2nc3c(c(-c4ccccc4)c2c1N)CCC3`, with -14.4% (inactive); and `CNC(=O)c1[nH]cnc1C(=O)N[C@@H](CC(C)C)C(=O)OC(C)(C)C`, with -13.2% (inactive); and `CC(NC(=O)Nc1ccccc1)C(c1cccs1)N1CCN(c2ccccc2)CC1` (stereo not given), with 10.1% (inactive).
For the compound `CC(C)(C)OC(=O)NCCCC1=CC2=CC(=O)C(C)(OC(=O)c3ccco3)C(=O)C2=CO1` (stereo not given), the inhibition was -13.3% (inactive).
`CCOC(=O)/C=C/CN(C(=O)OC(C)(C)C)S(=O)(=O)N1CC=CC1`: the inhibition was -3.8% (inactive).
Same read-out and setting: the result for `C[C@@H](C(=O)N1CCNCC1)n1cc(CCC(=O)O)nn1` reads -10.6% (inactive); that for `CCCCN1C(N)=NC[C@@H]1Cc1ccccc1`, -9.09% (inactive); that for `NC(=O)CC(NC(=O)Cc1cccc2ccccc12)c1ccc(NCc2cc(F)ccc2F)c([N+](=O)[O-])c1` (stereo not given), -7.96% (inactive).
With `Cc1ccc(NC(=O)N2CCSc3ccccc32)cc1`, the inhibition is -8.05% (inactive).
Take `CC(=O)N[C@H]1[C@H]([C@H](O)[C@H](O)CO)OC(C(=O)O)=C[C@@H]1O`: the inhibition is 1.59% (inactive).
On the same count and under the same terms, the result for `NC(=O)C1=C[C@H](c2csc3ccccc23)C[C@H](OCc2ccc(CO)cc2)O1` reads -63% (inactive); that for `COC(=O)Nc1c(C)n(C)n(-c2ccccc2)c1=O`, 3.72% (inactive).
The same measure, in the same setting: then `CCc1nnc(SCc2cccc(F)c2)nc1CC`, with -1.83% (inactive); and `Cc1cccc(Nc2nc(NCCO)nc(N3CCCC3)n2)c1`, with -9.11% (inactive); and `COCOc1cc(O)c(C(=O)/C=C/c2ccc(OCOC)c(OCOC)c2)c(OCOC)c1`, with 4.09% (inactive).
As for `COc1cc(/C=C/CO)cc(OC)c1O[C@@H]1O[C@H](CO)[C@@H](O)[C@H](O)[C@H]1O`, the inhibition is -10.6% (inactive).
The same measure, in the same setting: then `CC(C)NC(=O)NCCCCCCS(C)=O` (stereo not given), with -13.8% (inactive); and `CCCCC1=CC2=CC(=O)C(C)(OC(=O)CC)C(=O)C2=CN1CCCOC(C)C` (stereo not given), with 21.9% (inactive); and `CC1=C(C)C(=O)OC(C(C)C2CCC3C4CC=C5CC(OC6OC(COC7OC(CO)C(O)C(O)C7O)C(O)C(O)C6O)CC(O)C5(C)C4CCC23C)C1` (stereo not given), with -13.2% (inactive).
Same read-out and setting: then `C/C=C(/C)C(=O)O[C@@H]1c2cc3c(c4c2[C@@]2(CO4)C(=O)C(OC)=C(OC)C=C2C[C@@H](C)[C@H]1C)OCO3`, with -2.38% (inactive); and `C/C=C(\C)C(=O)NCCN1C2=NC[C@H](Cc3ccc(O)cc3)N2C[C@@H]1Cc1ccc(OC)cc1`, with 6.27% (inactive).
Consider `COC(=O)CCCC1=CC2=CC(=O)C(C)(OC(=O)c3cccs3)C(=O)C2=CN1CC(C)C` (stereo not given), for which the inhibition was 6.81% (inactive).
On the same count and under the same terms, then `O=C(C1=C[C@H](c2coc3ccccc3c2=O)C[C@H](OCc2ccc(CO)cc2)O1)N1CCN(Cc2ccccc2)CC1`, with 13.6% (inactive); and `C=CCNC(=O)c1ccc2c3n(nc2c1)-c1ccc(C)cc1CO3`, with -4.6% (inactive).
As for `C[C@H]1CC[C@]2(O[C@@H](CCO)C[C@@H](O)[C@@H]2O)O1`, the inhibition is 6.2% (inactive).
The same measure, in the same setting: then `C=C1C2C[C@H](O)C(C)(C)[C@@]2(O)[C@H](O)C[C@]23C[C@@](C)(O)[C@H](CC[C@H]12)[C@H]3O` (stereo not given in full), with -7.47% (inactive); and `CCO[C@H]1OC(C(=O)Nc2ccccc2)=C[C@@H](C2CC2)[C@@H]1CCCO`, with -2.12% (inactive); and `COc1ccc(CCNC(=O)C2CC3Cn4c(nc5cc(C)c(C)cc54)C3N2C)cc1` (stereo not given), with 5.88% (inactive).
In the case of `O=C(NCc1ccccc1)C1=C[C@@H](c2ccccc2)C[C@@H](OCCCCO)O1`, the inhibition was -11.4% (inactive).
On to `COC(=O)CCCC1=CC2=C(c3ccccc3)C(=O)C(C)(OC(=O)C3CCCC3)C(=O)C2=CN1c1ccc(OC)cc1` (stereo not given), for which the inhibition was 6.14% (inactive).
The same measure, in the same setting: the result for `COc1ccc2c(c1)CC[C@@H]1[C@@H]2CC[C@]2(C)C(=O)CC[C@@H]12` reads 0.97% (inactive).
The same measure, in the same setting: the result for `C#CCOCCOCCOCCNc1nc(N2CCN(C(=O)[C@H](C(C)C)n3cc(CCO)nn3)CC2)nc(N2CCN(C(=O)[C@H]([C@@H](C)CC)n3cc(CCCN=C(N)N)nn3)CC2)n1` reads 9.85% (inactive).
For the compound `CC(=O)Nc1cc2ccc(OC(C)=O)cc2oc1=O`, for the setting “above what the read-out allows, likely interference”, the inhibition is 671% (active).
For `CC(=O)Oc1ccc2c(C)c(CC(C)O)c(=O)oc2c1` (stereo not given), the inhibition was 100% (active). For the same compound, under setting [1], the inhibition was 151%.
For the compound `CC(=O)Oc1ccc(NC(=O)CCC2CCCCC2)c(C(=O)O)c1`, the inhibition was 0.91% (inactive).
The same measure, in the same setting: then `COC(=O)Cc1c(C)c2ccc(OCC(=O)NCc3ccc4c(c3)OCO4)cc2oc1=O`, with 12.6% (inactive); and `O=C(Nc1cc2ccccc2oc1=O)C1CCCCC1`, with -8.93% (inactive); and `O=C(Oc1ccccc1)Oc1ccc2c(c1)oc(=O)c1ccccc12`, with -16.4% (inactive).
Still for that read-out and setting: the result for `C=CCC1(C(=O)N(C)Cc2ccccc2)CCN(C(=O)OC(C)(C)C)CC1` reads 4.78% (inactive); that for `NC(=O)C[C@@H]1NC(=O)CNC(=O)c2cc([N+](=O)[O-])cc(I)c2NCCC(C(N)=O)NC1=O` (stereo not given in full), -2.76% (inactive).
On the same count and under the same terms, then `O=C1c2ccccc2S(=O)(=O)c2cc(N3CCN(c4ccccn4)CC3)ccc21`, with -10.5% (inactive); and `C=CCSc1nnc2c(n1)-c1cccc3cccc-2c13`, with 10.4% (inactive).
For `COc1ccc(-c2nc3c(s2)CCc2onc(-c4ccc(Br)cc4)c2-3)cc1`, the inhibition is -14.4% (inactive).
Still for that read-out and setting: then `COC(C[C@@H](O)C[C@@H](O)[C@H](C)OCc1ccccc1)OC`, with 1.16% (inactive); and `C=CC(COCc1ccccc1)N(Cc1ccccc1)S(=O)(=O)c1ccccc1Br` (stereo not given), with 14.3% (inactive); and `CC(C)C[C@H](CO)Nc1nc(N(C)c2cccc(Cl)c2)c2ncn(C(C)C)c2n1`, with 4.1% (inactive).
Same read-out and setting: then `NCCCC[C@@H]1NC(=O)[C@H](CCC(=O)O)NC(=O)c2cc([N+](=O)[O-])cc(I)c2NCC[C@@H](C(N)=O)NC1=O`, with -2.74% (inactive); and `COC(C[C@@H](O)C[C@H](O)[C@H](C)OCc1ccccc1)OC`, with 8.66% (inactive); and `COc1cccc(NC(=S)N(CCc2c(C)[nH]c3ccccc23)Cc2ccco2)c1`, with -5.74% (inactive).
As for `O=c1cc(-c2ccccc2)[nH]c2cc(F)ccc12`, the inhibition is 2.31% (inactive).
With `C=CCCN(Cc1ccccc1)S(=O)(=O)c1ccccc1Br`, the inhibition is 17.6% (inactive).
The same measure, in the same setting: the result for `COc1ccccc1-c1nnc(SCC(=O)N2CC(C)CC(C)C2)o1` (stereo not given) reads -13.8% (inactive); that for `CC1CCN(c2oc(-c3ccccc3F)nc2C#N)CC1`, 19.3% (inactive).
In the case of `COc1ccccc1-c1nc(C#N)c(N2CCC(C(N)=O)CC2)o1`, the inhibition was 31.8% (active). The inhibition under setting [1] was determined as 33.6%.
On to `O=C(NC1CC1)C1=C[C@H](c2coc3ccccc3c2=O)C[C@H](OCCCCO)O1`, for which the inhibition was -32.1% (inactive).
Still for that read-out and setting: then `O=C(C1=C[C@H](C2CC2)C[C@H](OCc2ccc(CO)cc2)O1)N1CCN(Cc2ccccc2)CC1`, with 2.28% (inactive); and `O=C(Nc1ccccc1)c1ccccc1NC(=O)C(F)(F)F`, with 8.91% (inactive).
Same read-out and setting: the result for `CC(Sc1nc2c([nH]c3ccccc32)c(=O)n1C)c1ccccc1` (stereo not given) reads -7.85% (inactive); that for `COC(=O)C1=C(C(=O)OC)[C@@H]2N(C)c3ccccc3[C@@]23C[C@@H](C(=O)OC)N(C(C)=O)C3=N1`, 1.9% (inactive).
With `CCN1C(=O)N[C@@H](c2ccccc2)[C@H](C(C)=O)[C@H]1C`, the inhibition is -8.96% (inactive).
Still for that read-out and setting: the result for `C#CCOCCOCCOCCNc1nc(N2CCN(C(=O)[C@H](CCC(=O)O)n3cc(C(N)CO)nn3)CC2)nc(N2CCN(C(=O)[C@H](Cc3ccc(O)cc3)n3cc(C(N)[C@H](C)CC)nn3)CC2)n1` (stereo not given in full) reads 7.3% (inactive); that for `CC(C)(C)CN1C(=O)C(=O)NC[C@H]1Cc1cccc2ccccc12`, -1.48% (inactive).
In the case of `C=CCOC(=O)C1=C[C@H](c2ccc(Br)cc2)C[C@H](OCCCCO)O1`, the inhibition under setting [1] stood at 3.33%.
Take `CN(C(=O)c1ccno1)c1nnc(-c2cccnc2)s1`: the inhibition is 11.4% (inactive).
Same read-out and setting: then `C#CCNC(=O)C1=C[C@@H](c2ccccc2)[C@H](CCCO)[C@@H](OCC)O1`, with 0.66% (inactive).
